From PubChem BioAssay
TcdB GH inh: TcdB glycohydrolase inhibition; AID 652162; 0.24% of 350,000 active; P18177; TcdB glycohydrolase enzymatic assay, plate reader; inhibition, % at 9.99 µM; in the data active = inhibition above about 10%
Mtb betalactam: beta-lactam sensitization of Mtb H37Rv; AID 434955; M. tuberculosis H37Rv growth with meropenem, percent inhibition; 0.27% of 330,000 active; inhibition, % at 25 µM;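 also: growth measured after seven days incubation then overnight dye step; 0% = bacteria only wells and 100% = bacteria with antibiotic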
Rv3671c protease: inhibitors of M. tuberculosis serine protease Rv3671c; inhibition, % at 5.96 µM; 0.048% of 320,000 active; AID 2606; in the data active = inhibition above about 38%;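 also: extracellular domain of Rv3671c used as enzyme; 0% = enzyme with DMSO and 100% = no enzyme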
RecA splice inh: blocks M. tuberculosis RecA intein splicing | inhibition, % (concentration not given with the values) | cell-free RecA intein splicing, fluorescence | 0.75% of 290,000 active | P9WHJ3; in the data active = inhibition above about 30%;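 also: 0% = vehicle wells and 100% = reference inhibitor control wells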
UGM FP inh: Mtb UDP-galactopyranose mutase inhibition; purified UGM, fluorescence polarization probe displacement; 0.06% of 320,000 active; inhibition, % at 10 µM; in the data active = inhibition above about 10%, passing the limit was not always enough
Target sequence (P9WIQ1 whole entry, looked up): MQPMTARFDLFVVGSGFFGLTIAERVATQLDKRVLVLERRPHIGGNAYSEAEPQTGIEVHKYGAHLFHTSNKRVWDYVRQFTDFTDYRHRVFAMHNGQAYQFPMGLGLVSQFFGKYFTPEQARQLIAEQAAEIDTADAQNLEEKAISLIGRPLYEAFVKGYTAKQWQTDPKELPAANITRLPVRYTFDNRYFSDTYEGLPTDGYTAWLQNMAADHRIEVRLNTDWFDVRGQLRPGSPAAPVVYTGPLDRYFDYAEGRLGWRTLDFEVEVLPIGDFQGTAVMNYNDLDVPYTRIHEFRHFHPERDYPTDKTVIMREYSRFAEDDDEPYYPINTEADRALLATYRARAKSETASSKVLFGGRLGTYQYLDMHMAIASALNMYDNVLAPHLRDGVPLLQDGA
MazEF act: MazEF (E. coli) toxin RNase activation. activation, % at 20 µM. FAM/BHQ RNA-DNA oligo cleavage fluorescence, 5 h. 0.32% of 350,000 active. P0AE70; in the data active = activation above about 50%
Target sequence (P0AE70 whole entry, looked up): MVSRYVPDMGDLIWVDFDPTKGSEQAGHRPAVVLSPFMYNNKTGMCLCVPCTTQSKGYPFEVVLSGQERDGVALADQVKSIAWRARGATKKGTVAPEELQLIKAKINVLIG
GFP chromo cs: counter-screen: blocks GFP chromophore formation; AID 434968; 83% of 2,100 active; EC50, µM; shares compounds with RecA splice inh; cell-free GFP chromophore formation, fluorescence
Numbers without * were called inactive. Sampled rows, rich in hits. Any-hit rate of the full collection: about 0.97%. Unless noted, no rule for the calls is given here.

How did COc1cc(C2C(C#N)=C(N)Oc3cc(C)oc(=O)c32)ccc1OC(=O)N1CCOCC1 (configuration not stated) do in these assays?
Mtb betalactam: 1; Rv3671c protease: -6; RecA splice inh: -1; UGM FP inh: -3; MazEF act: 3

How did CC1=NN(c2ccccc2)C(=O)/C1=C\c1cc(C)n(-c2cccnc2)c1C do in these assays?
TcdB GH inh: 1; Mtb betalactam: -11; Rv3671c protease: -6; RecA splice inh: 33*; UGM FP inh: -2; MazEF act: 9; GFP chromo cs: 31*

How did C[C@@H]1CCCCO[C@@H](CN(C)C(=O)NC2CCCCC2)[C@H](C)CN([C@@H](C)CO)C(=O)c2cc(NC(=O)c3ccncc3)ccc2O1 do in these assays?
TcdB GH inh: -1

What do the screens show for `O=C(c1ccc2c(c1)OCO2)[C@@H]1[C@@H]2C(=O)N(C3CCCCC3)C(=O)[C@@H]2C2c3ccccc3C=CN21` (some centres not stated)?
RecA splice inh: 4; MazEF act: -47

Results for O=C(O)C[C@@H]1C[C@H]2c3cc(NC(=O)C4CCC4)ccc3O[C@H]2[C@H](CO)O1 ?
TcdB GH inh: 0

What do the screens show for `COc1ccccc1-c1cc(C(F)(F)F)nc(S(=O)(=O)CCCC(=O)N2CCCCC2C)n1` (configuration not stated)?
Mtb betalactam: 52; Rv3671c protease: -1; RecA splice inh: 56*; UGM FP inh: 2; MazEF act: -9; GFP chromo cs: 7.2*

What do the screens show for `N#C[C@@H]1[C@H](c2ccc(C#CC3(O)CCCC3)cc2)[C@H](CO)N1C(=O)C1CCC1`?
TcdB GH inh: 1

What do the screens show for `O=C(CSCc1ccc(Cl)cc1)N/N=C/c1c(Cl)cccc1Cl`?
TcdB GH inh: -1; Mtb betalactam: -6; Rv3671c protease: -1; RecA splice inh: 3; UGM FP inh: 3; MazEF act: -10

Results for CC(C)(C)c1cc[n+](C2=C([O-])c3ccccc3C(=O)/C2=N\S(=O)(=O)c2ccccc2)cc1 ?
TcdB GH inh: 1; Mtb betalactam: 3; Rv3671c protease: -38; RecA splice inh: 50*; UGM FP inh: -1; MazEF act: -4; GFP chromo cs: 16*

What do the screens show for `CCn1cc(C(=O)NC(C)C23CC4CC(CC(C4)C2)C3)cn1` (configuration not stated)?
TcdB GH inh: 2; Mtb betalactam: 4; Rv3671c protease: -1; RecA splice inh: 0; UGM FP inh: 0; MazEF act: -1

What do the screens show for `COC(=O)c1cc2c(c3c4cc(C)ccc4n(S(=O)(=O)c4cccc(C)c4)c13)C(=O)N(Cc1ccc(N(C)C)cc1)C2`?
TcdB GH inh: 1

How did Cc1cccc(OCC(=O)N2CCN(C(=O)COc3ccc(Cl)cc3)CC2)c1 do in these assays?
TcdB GH inh: 0; Mtb betalactam: -8; Rv3671c protease: 0; RecA splice inh: -1; UGM FP inh: 2; MazEF act: 4

Results for O=c1cccc(-c2ccccc2)[nH]1 ?
Mtb betalactam: -8; Rv3671c protease: 0; RecA splice inh: 1; UGM FP inh: 0; MazEF act: -2

Results for N#C/C(=C\c1cc(Cl)c(OCc2ccc(Cl)cc2)c(Cl)c1)C(N)=O ?
Mtb betalactam: 19; Rv3671c protease: -11; RecA splice inh: 44*; UGM FP inh: 0; GFP chromo cs: >38

What do the screens show for `O=C1C2=C(c3ccccc31)[N+](=O)C1CCCCC1N2[O-]` (configuration not stated)?
Mtb betalactam: 5; Rv3671c protease: -12; RecA splice inh: 82*; UGM FP inh: 3; MazEF act: -3; GFP chromo cs: 7.9*

How did COc1ccc(S(=O)(=O)Nc2cccc3c2O[C@H](CN(C)S(=O)(=O)c2cn(C)cn2)[C@@H](C)CN([C@@H](C)CO)C3=O)cc1 do in these assays?
TcdB GH inh: 0

Results for COc1ccccc1-c1cc(C(F)(F)F)nc(N2CCCC2)n1 ?
Mtb betalactam: 2; Rv3671c protease: 0; UGM FP inh: -1; MazEF act: 0

What do the screens show for `Cc1cc(C(=O)N/N=C/c2ccc(-c3cccc(Br)c3)o2)n[nH]1`?
TcdB GH inh: 0; Mtb betalactam: -3; Rv3671c protease: -2; RecA splice inh: -2; UGM FP inh: 2; MazEF act: -22

Results for Cc1[nH][nH]c(=O)c1C(c1cc(Br)ccc1O)c1c(C)[nH][nH]c1=O ?
TcdB GH inh: 0; Mtb betalactam: 1; Rv3671c protease: -21; RecA splice inh: 97*; UGM FP inh: 1; MazEF act: 2; GFP chromo cs: 0.53*

How did O=C1N(Cc2ccccc2)Cc2ccccc2[C@@H]2OC(c3ccc(OCCCO)cc3)=N[C@]12Cc1ccccc1 do in these assays?
TcdB GH inh: 1

Results for COc1cc2c(cc1OC)-c1c(OC)c(OC)cc3c1[C@H](C2)N(C)CC3 ?
TcdB GH inh: -1; Mtb betalactam: -1; Rv3671c protease: -23; RecA splice inh: 34*; UGM FP inh: 0; MazEF act: 5; GFP chromo cs: 22*

How did Cc1ccc(S(=O)(=O)N2C[C@H](O)COC[C@H]3O[C@@H](CC(=O)NCCN4CCCCC4)CC[C@@H]32)cc1 do in these assays?
TcdB GH inh: 0

Results for C[C@@H]1CCCCO[C@H](CN(C)C(=O)CCC(F)(F)F)[C@@H](C)CN([C@@H](C)CO)C(=O)c2cc(NC(=O)c3ccccc3)ccc2O1 ?
TcdB GH inh: 0

How did C/C(CC(=O)Nc1ccccn1)=N\NC(=O)Cc1cccc2ccccc12 do in these assays?
Mtb betalactam: 4; Rv3671c protease: -11; RecA splice inh: 87*; UGM FP inh: 2; MazEF act: -4; GFP chromo cs: 8.6*

How did O=[N+]([O-])c1ccc2[nH]c(O)c(N=Nc3ccc(F)cc3)c2c1 do in these assays?
TcdB GH inh: 1; Mtb betalactam: -6; Rv3671c protease: -3; RecA splice inh: 0; UGM FP inh: 1; MazEF act: 316*

Results for CCC(=O)Nc1c(C)nn(C(=O)CC)c1C ?
Mtb betalactam: -1; Rv3671c protease: -6; RecA splice inh: 57*; UGM FP inh: -1; MazEF act: 1; GFP chromo cs: >38

How did Cc1[nH][nH]c(=O)c1C(c1cc2c(cc1Br)OCO2)c1c(C)[nH][nH]c1=O do in these assays?
TcdB GH inh: -3; Mtb betalactam: -3; Rv3671c protease: -9; RecA splice inh: 95*; UGM FP inh: 0; MazEF act: -6; GFP chromo cs: 0.72*

What do the screens show for `CCOc1ccc(S(=O)(=O)NCCC(=O)NCc2ccccn2)cc1`?
TcdB GH inh: 11*; Mtb betalactam: 3; Rv3671c protease: 5; RecA splice inh: 0; UGM FP inh: 4; MazEF act: 6
